{"source": "PubChem BioAssay (Tox21)", "note": "Records with an inconclusive call do not appear. Entries that show only a call come without a potency. Active and inactive are the calls of the source. Calls come from the whole dose curve; as a rule, active = well fitted cell-killing curve with a large enough effect in the repeat runs; inconclusive = weak or mixed curves, or effect the other way; inactive = no such curve, though single readings can be large or run the other way."}
{"assay": "qHTS assay to identify small molecule antagonists of the progesterone receptor (PR) signaling pathway - cell viability counter screen (AID 1346798); note: nearly all actives have a fitted effect of over 50% in size", "settings": "PR-UAS-bla HEK293T viability, CellTiter-Glo luminescence, 16 h; series mostly up to 92.4 µM", "procedure,_shortened": "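In the same plates used for the beta-lactamase readout, cell viability of compound- and R5020-treated PR-UAS-bla HEK293T cells (16 hr, 37C) was assessed by CellTiter-Glo luminescence.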"}
{"smiles": "C[C@H]1CNCCc2ccc(Cl)cc21", "Potency": "inactive"}
{"smiles": "CCC(Br)(CC)C(=O)NC(N)=O", "Potency": "inactive"}
{"smiles": "COC(C)(C)CCC[C@H](C)C/C=C/C(C)=C/C(=O)OC(C)C", "Potency": "inactive"}
{"smiles": "Clc1cc(C(Cl)(Cl)Cl)cnc1Cl", "Potency": "inactive"}
{"smiles": "CCCCNP(N)(N)=S", "Potency": "inactive"}
{"smiles": "CC(=O)[C@H]1CC[C@H]2[C@@H]3CC[C@H]4C[C@](C)(O)CC[C@]4(C)[C@H]3CC[C@]12C", "Potency": "inactive"}
{"smiles": "O=C(O)C(F)(F)C(F)(F)C(F)(F)C(F)(F)C(F)(F)C(F)(F)C(F)(F)C(F)(F)C(F)(F)F", "Potency": "inactive"}
{"smiles": "C#CCOC(C(=O)OCCN(C)C)(c1ccccc1)c1ccccc1", "Potency": "inactive"}
{"smiles": "O=S(=O)(Cl)c1ccccc1", "Potency": "inactive"}
{"smiles": "Cc1cc(=O)[nH]o1", "Potency": "inactive"}
{"smiles": "O=C(O)COc1ccc(Cl)cc1", "Potency": "inactive"}
{"smiles": "CNC(C)Cc1ccccc1OC", "note": "(configuration not stated)", "Potency": "inactive"}
{"smiles": "c1ccc(CN2CCNCC2)cc1", "Potency": "inactive"}
{"smiles": "CCN(C)N=O", "Potency": "inactive"}
{"smiles": "ClCc1ccccc1", "Potency": "inactive"}
{"smiles": "O=S1OC[C@@H]2[C@H](CO1)[C@]1(Cl)C(Cl)=C(Cl)[C@@]2(Cl)C1(Cl)Cl", "note": "(some centres not stated)", "Potency": "inactive"}
{"smiles": "CCCCCC[N+](=O)[O-]", "Potency": "inactive"}
